# HIF-2a block: inhibitors of HIF-2a; 786-0 RCC cells HIF-2a reporter, luciferase luminescence, overnight; inhibition, % at 18.8 µM; 360,000 compounds, 0.72% hits;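 active means inhibition of the luminescence signal of 40% or more relative to plate controls, in a single-dose primary screen at 18.75 µM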
# TWEAK-Fn14 inh: TWEAK-Fn14 signaling inhibition. 360,000 compounds, 2% hits. inhibition, % at 10 µM. AID 1159606. TWEAK-stimulated Fn14 reporter cells, luciferase luminescence, 8 h; in the data active means inhibition above about 50%
# CF NFkB inh: inhibitors of cystic fibrosis induced NF-kB. KKLEB NF-kB-GFP reporter, PAF-induced, GFP fluorescence overnight. inhibition, % at 5 µM. 360,000 compounds, 0.86% hits. AID 588850;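 active means at least 50% inhibition at 5 µM, scaled per plate between neutral and stimulator controls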;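 further: PAF is a Pseudomonas aeruginosa culture filtrate used as stimulus; plate controls were PAF-stimulated DMSO wells for no effect and unstimulated DMSO wells for full effect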
# Peg3 promoter: inhibitors of Peg3 promoter | HeLa PEG-Prom luciferase reporter, luminescence, overnight | inhibition, % at 20 µM | 360,000 compounds, 1.7% hits;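 active means inhibition of at least 50% at 20 µM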
# KKLEB cytotox: CF airway cell cytotoxicity counter-screen; KKLEB CF airway cells viability, ATPlite luminescence, overnight; hits give low values; cells stimulated with P. aeruginosa culture filtrate; AID 602141; activity change (cytotoxicity), % at 5 µM; 360,000 compounds, 0.36% hits;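 active means corrected activity change at or below -50% at 5 µM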
# TROY signal inh: inhibitors of TROY-dependent NF-kB signaling; 360,000 compounds, 0.98% hits; AID 1347056; inhibition, % at 10 µM; Q293 LMP1-TROYcd NF-kB luciferase reporter, 4 h;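 active means compounds whose plate-normalised and pattern-corrected inhibition of the luciferase reporter signal at the single screening dose is 50% or more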
# The depositor's hits bear a star; nt = no result given. This is a sample that favours compounds with a hit; in the whole collection about 4% have one here.
SMILES,HIF-2a block,TWEAK-Fn14 inh,CF NFkB inh,Peg3 promoter,KKLEB cytotox,TROY signal inh
COc1ccc(N2CCN(C(=O)Cc3csc(NC(=O)Nc4ccccc4OC)n3)CC2)cc1,18,28,14,38,-17,17
CC1CCN(C(=O)CC(NC(=O)c2ccccc2Cl)c2ccccc2)CC1 (configuration not stated),21,6,-7,0,2,23
COC(=O)c1ccccc1NC(=O)c1nc(S(=O)(=O)Cc2ccccc2)ncc1Cl,-33,76*,96*,92*,-95*,58*
Cc1cc(Cl)n2c(nc3ccccc32)c1C#N,-24,6,64*,103*,-31,-4
COc1ccc(Cl)cc1C(=O)Nc1nc2ccccc2[nH]1,33,95*,-31,-12,-52*,71*
COc1ccccc1C(=O)NC(=S)Nc1ccc(Cc2ccncc2)cc1,-86,23,-13,-34,3,62*
COCCCN1C(=O)C(CC(=O)NC(c2ccccc2)c2ccccc2)CC(C(=O)N2CCOCC2)=C1C (configuration not stated),8,17,-8,2,-5,2
CCCCCCc1cc2cc(S(=O)(=O)c3ccc(C)cc3)c(=O)oc2cc1O,-3,1,25,40,-10,51*
COCC(=O)N(Cc1cc2ccccc2[nH]c1=O)c1ccccc1OC,14,79*,-10,6,6,nt
O=C(OCc1ccccc1)c1cccc(-c2nnc(-c3ccccc3)o2)c1,11,-2,-12,-112,6,-31
COC(=O)c1ccc(=O)n(Cc2ccco2)c1,5,-15,-5,2,6,13
COc1cc2c(cc1NC(=O)c1cc(-c3cccnc3)nc3ccc(C)cc13)oc1ccccc12,-30,-4,9,63*,-21,17
COc1ccc(C(=O)NCCS(=O)(=O)N2CCN(C(=O)c3ccco3)CC2)cc1,-1,-12,-11,-8,6,32
Cc1n[nH]c(=O)c2c(NC(=O)COC(=O)c3cccc(OC(F)F)c3)oc(C)c12,12,1,-48,16,9,-8
CCOC(=O)c1ccc(-c2c(-c3ccccc3OC)sc3ccc(OC)cc23)cc1F,-22,-9,-10,5,0,53*
O=C(NC(=S)Nn1cnnc1)c1ccccc1Cl,-1,-8,-25,-6,1,10
CCCCCOC(=O)c1c(N)n(CCOC)c2nc3ccccc3nc12,-15,20,-20,19,-7,0
COc1ccc(-n2ncc3c(N4CCCCC4)ncnc32)cc1,81*,104*,1,81*,-82*,86*
CC1(C(=O)Nc2cccc3c2CCCC3)CCN1C(=O)C1(c2ccc(Cl)cc2)CC1 (configuration not stated),6,11,26,19,-18,3
Cc1ccc(NC(=O)/C=C/c2cccs2)c([N+](=O)[O-])c1,-237,15,11,-282,-15,-53
CCCCCCCCN1C(=O)[C@H](CC(=O)NCc2ccc(C)o2)C[C@@]2(C(=O)OC)CC(C)(C)CC=C12,3,nt,nt,nt,nt,nt
NC(Cc1ccc(C(F)(F)F)cc1)c1csc(Nc2ncccn2)n1 (configuration not stated),-1,-11,10,8,-15,6
Cc1cc(C)n(-c2nc(NCC(C)O)c3c4c(sc3n2)COC(C)(C)C4)n1 (configuration not stated),-57,-20,-4,-22,-6,15
Cc1cc(Oc2nc3ccccn3c(=O)c2/C=C(\C#N)C(=O)NC2CCS(=O)(=O)C2)ccc1Cl (configuration not stated),-8,14,-16,66*,-1,-3
Cc1cc(C)n2nc(C(=O)Nc3ccn(Cc4ccccc4C)n3)cc2n1,-10,-15,-1,-3,-2,24
Nc1nc(=S)c2ncn(C3OC(CO)C(O)C3O)c2[nH]1 (configuration not stated),11,-1,-9,29,-2,-25
Cc1ccc(C(=O)Nc2ccccc2C(=O)NCc2ccco2)cc1S(=O)(=O)N1CCCCC1,-6,52*,11,35,-17,-27
O=C(Nc1ccccc1O)c1ccc2c(c1)C(=O)N(Cc1ccco1)C2=O,17,-4,5,64*,3,12
CCCOC(=O)Cn1c(=O)c2cc3c(=O)n(CC(=O)OCCC)c(=O)c3cc2c1=O,-144,12,-5,-216,7,62*
O=C(NNC(=O)c1ccccc1-n1cccc1)c1ccc(Cl)c(Cl)c1,7,7,1,2,7,4

# Source: PubChem BioAssay
